From the supplement of paper PMC9694430

Assays:
Assay in all cases: thermal shift delta Tm vs DMSO control; higher = stronger stabilization (binding)
Conditions in all cases: 12.5 µM; protein concentration 2 µM
LOC_OS04G57630-cb004 = tested on: LOC_OS04G57630-cb004
Summary of the method: (§1)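 Compounds dissolved in DMSO were added to purified rice kinase domain constructs, which had been expressed in E. coli, for differential scanning fluorimetry. Each well held 19.5 μl of 2 μM kinase in 100 mM potassium phosphate pH 7.5, 150 mM NaCl, 10% glycerol and 5 × SYPRO Orange. Fluorescence was followed from 25°C to 95°C at a rate of 0.05°C/s. Shifts in Boltzmann-fitted melting temperature are triplicate means relative to DMSO-only protein.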

LOC_OS05G07850-cb002 = tested on: LOC_OS05G07850-cb002
Summary of the method: as §1

LOC_OS05G16824-cb004 = tested on: LOC_OS05G16824-cb004
Summary of the method: as §1

LOC_OS05G28520-cb001 = tested on: LOC_OS05G28520-cb001
Summary of the method: as §1

LOC_OS05G30820-cb001 = tested on: LOC_OS05G30820-cb001
Summary of the method: as §1

LOC_OS05G43570-cb004 = tested on: LOC_OS05G43570-cb004
Summary of the method: as §1

LOC_OS06G16330-cb003 = tested on: LOC_OS06G16330-cb003
LOC_OS06G16330-cb003, sequence (as listed by the source): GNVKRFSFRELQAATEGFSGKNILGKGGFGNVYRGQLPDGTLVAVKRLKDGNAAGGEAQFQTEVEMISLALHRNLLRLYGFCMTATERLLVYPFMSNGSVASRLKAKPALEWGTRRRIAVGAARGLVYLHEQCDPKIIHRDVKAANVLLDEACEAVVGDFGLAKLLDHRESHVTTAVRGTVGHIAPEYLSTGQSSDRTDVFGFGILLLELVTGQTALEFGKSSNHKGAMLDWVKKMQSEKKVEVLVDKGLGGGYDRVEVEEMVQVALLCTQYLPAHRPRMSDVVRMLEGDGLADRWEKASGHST
Summary of the method: as §1

LOC_OS06G22820-cb001 = tested on: T1, LOC_OS06G22820-cb001
T1 sequence (whole entry): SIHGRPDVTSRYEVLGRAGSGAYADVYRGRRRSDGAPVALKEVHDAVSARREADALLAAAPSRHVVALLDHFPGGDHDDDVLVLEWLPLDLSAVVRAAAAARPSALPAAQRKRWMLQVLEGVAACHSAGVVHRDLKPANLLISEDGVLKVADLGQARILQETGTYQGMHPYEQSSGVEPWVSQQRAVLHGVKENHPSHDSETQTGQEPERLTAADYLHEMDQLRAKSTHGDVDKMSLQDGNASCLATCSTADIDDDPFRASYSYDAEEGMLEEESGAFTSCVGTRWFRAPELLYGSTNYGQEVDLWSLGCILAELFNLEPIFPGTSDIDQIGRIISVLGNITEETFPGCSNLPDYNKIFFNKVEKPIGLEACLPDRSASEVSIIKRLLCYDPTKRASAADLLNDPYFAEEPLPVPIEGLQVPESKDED
Summary of the method: as §1

LOC_OS07G06570-cb004 = tested on: LOC_OS07G06570-cb004
Summary of the method: as §1

LOC_OS07G07230-cb001 = tested on: LOC_OS07G07230-cb001
Summary of the method: as §1

SMILES | thermal shift delta Tm (LOC_OS04G57630-cb004) | thermal shift delta Tm (LOC_OS05G07850-cb002) | thermal shift delta Tm (LOC_OS05G16824-cb004) | thermal shift delta Tm (LOC_OS05G28520-cb001) | thermal shift delta Tm (LOC_OS05G30820-cb001) | thermal shift delta Tm (LOC_OS05G43570-cb004) | thermal shift delta Tm (LOC_OS06G16330-cb003) | thermal shift delta Tm (LOC_OS06G22820-cb001) | thermal shift delta Tm (LOC_OS07G06570-cb004) | thermal shift delta Tm (LOC_OS07G07230-cb001)
COc1cc2ncnc(Nc3cccc(Cl)c3F)c2cc1OC(=O)N1CCN(C)C[C@H]1C | 0.65 °C | 9.1 °C | -0.19 °C | 0.6 °C | 0.5 °C | 0.72 °C | 2.26 °C | 0.6 °C | 1.12 °C | 0.94 °C
CCNc1nc(Nc2cc(F)c(C(=O)N3CCOCC3)cc2OC)ncc1C(F)(F)F | 0 °C | 3.03 °C | 1.21 °C | 0.71 °C | 0.46 °C | 0.26 °C | 0.76 °C | 0.28 °C | 0.96 °C | -0.16 °C
Cn1cc(-c2ccc3nnc(Sc4ccc5ncccc5c4)n3n2)cn1 | 0.16 °C | 0.32 °C | -3.78 °C | 0.44 °C | 0.68 °C | 0.24 °C | 0.16 °C | 0.36 °C | 1.36 °C | 0.51 °C
c1ccc(-c2[nH]ncc2-c2ccnc3ccccc23)nc1 | 0.26 °C | 3.02 °C | 0.42 °C | 0.19 °C | 0.24 °C | 0.65 °C | -2.93 °C | 0.08 °C | 0.81 °C | 0.53 °C
Cc1c(C(=O)Nc2ccc(Oc3ccnc4[nH]cc(-c5ccccc5)c34)c(F)c2)c(=O)n(-c2ccc(F)cc2)n1C | 0.42 °C | 14.4 °C | 1.37 °C | 0.13 °C | 0.63 °C | 0.25 °C | 6.4 °C | 0.86 °C | 1.05 °C | -0.13 °C
Cn1c(Nc2ccc(C(F)(F)F)cc2)nc2cc(Oc3ccnc(-c4ncc(C(F)(F)F)[nH]4)c3)ccc21 | 1.62 °C | 0.57 °C | 1.67 °C | 0.86 °C | 0.81 °C | 3.24 °C | 1.24 °C | 2.74 °C | 1.82 °C | -0.2 °C
CCn1cc(-c2ccnc3[nH]c(-c4cccc(CN(C)C)c4)cc23)c(-c2ccc(NC(=O)N(C)C)cc2)n1 | 1.27 °C | 8.63 °C | 0.47 °C | 0.42 °C | 0.52 °C | 0.64 °C | 4.22 °C | 0.71 °C | 1.35 °C | 0.42 °C
COc1cc2nccc(Oc3ccc(NC(=O)NC4CC4)c(Cl)c3)c2cc1C(N)=O [Lenvatinib (E7080)] | 1.31 °C | 3.32 °C | -2.91 °C | 0.18 °C | 0.7 °C | 0.32 °C | 1.75 °C | 0.98 °C | 0.84 °C | 0.35 °C
Cc1nc(NC(=O)N2CCC[C@H]2C(N)=O)sc1-c1ccnc(C(C)(C)C(F)(F)F)c1 [Alpelisib (BYL719)] | -0.02 °C | 7.19 °C | -1.37 °C | 0.17 °C | 0.38 °C | 0.29 °C | 0.44 °C | 0.57 °C | 1.48 °C | 0.13 °C
O=C(c1cccc(Cl)c1F)N1CCN(Cc2cccc(Nc3nccs3)n2)CC1 | 1.01 °C | 7.36 °C | 3.48 °C | 1.87 °C | 0.31 °C | -0.14 °C | 10.8 °C | 0.57 °C | 1.24 °C | 0 °C
Cn1ncc(Cl)c1-c1cc(C(=O)N[C@H](CN)Cc2ccc(F)c(F)c2)oc1Cl | 0.39 °C | 1.08 °C | 2.91 °C | 1.26 °C | 0.24 °C | 1.04 °C | 1.15 °C | 0.82 °C | -0.35 °C | -0.13 °C
CC(C)c1cnn2c(NCc3ccccc3)cc(NCCCCCCN)nc12 | -0.33 °C | -0.23 °C | -2.84 °C | 0.27 °C | 0.42 °C | 0.43 °C | -0.05 °C | 0.96 °C | 1.35 °C | 0.18 °C
CC(C)CCN1c2nc(Nc3cc(F)c(O)c(F)c3)ncc2N(C)C(=O)C1C (stereo not given) | 1.73 °C | 7.46 °C | 8.92 °C | 1 °C | 1.42 °C | 0.53 °C | 3.47 °C | 1.8 °C | 3.6 °C | 0.37 °C
CNc1nc(Nc2cnn([C@H]3CCN(C4COC4)C[C@@H]3F)c2Cl)ncc1C(F)(F)F | 1.85 °C | 10.8 °C | 5.54 °C | 0.59 °C | 0.51 °C | 0.4 °C | 5.64 °C | 0.65 °C | 0.89 °C | 0.28 °C
CC(C)(C)NC(=O)c1cncn1C1CCN(c2ccc(-c3nnc(C(F)(F)F)o3)cn2)CC1 | -0.11 °C | 0.05 °C | 0.92 °C | -0.42 °C | 0.02 °C | -0.06 °C | -0.23 °C | 0.29 °C | 1.08 °C | 0.57 °C
C=CC(=O)Nc1cccc(Oc2nc(Nc3ccc(N4CCN(C)CC4)cc3)ncc2Cl)c1 | 1.97 °C | 11.6 °C | 8.96 °C | 4.43 °C | 1.14 °C | 0.72 °C | 5.65 °C | 0.76 °C | 0.79 °C | 1.03 °C
Cc1c[nH]c2nc(Nc3ccc(N4CCN(C)CC4)c(F)c3)nc(-c3cccc(CC#N)c3)c12 | 4.89 °C | 15 °C | 12.3 °C | 3.05 °C | 0.83 °C | 1.16 °C | 17.6 °C | -0.11 °C | 2.22 °C | 0.57 °C
C=C[C@@](C)(/C=C/c1ccc(O)cc1)CCC=C(C)C [Bakuchiol] | 0.09 °C | 0.26 °C | -1.27 °C | 0.19 °C | 0.04 °C | 0.47 °C | -0.03 °C | 0.41 °C | 0.83 °C | 0.15 °C
CN(C)C/C=C/C(=O)Nc1cc2c(Nc3ccc(F)c(Cl)c3)ncnc2cc1O[C@H]1CCOC1 [Afatinib (BIBW2992)] | -0.38 °C | 7.09 °C | 0.09 °C | 0.25 °C | 0.35 °C | 0.5 °C | 1 °C | 0.48 °C | 0.78 °C | 0.57 °C
O=c1cc(N2CCOCC2)oc2c(-c3ccccc3)cccc12 | 0.2 °C | 1.02 °C | 0.85 °C | 0.91 °C | 0.41 °C | 0.98 °C | 0.37 °C | 1.05 °C | 0.89 °C | -0.39 °C
C[C@H]1CNC(=O)c2cnn3ccc(nc23)N[C@H](C)c2cc(F)ccc2O1 | 1.68 °C | 10.8 °C | 12.5 °C | 0.06 °C | 0.11 °C | 0.56 °C | 9.31 °C | -0.23 °C | 1.57 °C | 0.8 °C
NC1(Cc2ccc(Cl)cc2)CCN(c2ncnc3[nH]ccc23)CC1 | 0.12 °C | 2.2 °C | 0.61 °C | 0.49 °C | 0.66 °C | 0.72 °C | 0.73 °C | 0.61 °C | 0.47 °C | -0.27 °C
COc1cccc(-n2c(=O)[nH]c3cc(Cl)n(-c4ccc(-c5cccc(OC)c5O)cc4)c3c2=O)c1 | 0.32 °C | -0.83 °C | -0.73 °C | 0.37 °C | 0.41 °C | 0.59 °C | -0.14 °C | 0.65 °C | 1.02 °C | 0.5 °C
CC1(COc2ccc3c(c2)ncn3-c2ccc3cccc(N4CCC(N)CC4)c3n2)COC1 | 5.42 °C | 16.1 °C | 11.8 °C | 0.28 °C | 1.67 °C | 0.2 °C | 7.62 °C | 0.26 °C | 0.43 °C | -0.34 °C
